In ChEMBL document CHEMBL3988442, “University of Dundee, Small-Polar-MMV Screening Library” (2021):
Hit rate of the full screen: of about 48,000 compounds, about 13,000 (27%) showed an effect of 50% or more. The list shows a part of the results.

test system: Wolbachia pipientis; test: Anti-Wolbachia Cell-Based Screen; format: functional; set-up: scale not given: in the data most compounds retested in dose-response had high values; conditions: 5 µM

Row | Structure (SMILES) | Percent Effect
1 | CCO[C@@H]1CC[C@H]2[C@H]1OCCN2Cc1ccoc1.O=C(O)C(F)(F)F | 96.95%
2 | O=C(N[C@H]1CN2CCC1CC2)c1cc(Cn2cnc3ccccc32)[nH]n1 | -21.06%
3 | CCCN1CCN(C(=O)c2cncnc2C)[C@H]2CS(=O)(=O)C[C@H]21 | 18.46%
4 | CC(=O)N1CCOCC2(CN(Cc3ccccn3)CCO2)C1.O=C(O)C(F)(F)F.O=C(O)C(F)(F)F (stereo not given) | -7.165%
5 | Fc1cnc(N2CCO[C@H]3CN(CC4CCC4)C[C@H]32)nc1 | -20.13%
6 | Cc1ccccc1CC(=O)N1CCN(C2CCOC2=O)CC1 (stereo not given) | 5.646%
7 | CN(C)CCN1CCN(Cc2cccs2)Cc2cccnc21.O=C(O)C(F)(F)F.O=C(O)C(F)(F)F.O=C(O)C(F)(F)F | 92.36%
8 | O=C(C1CCC1)N1CCN(Cc2cccnc2)[C@H]2CS(=O)(=O)C[C@H]21 | -3.397%
9 | O=C(O)C(F)(F)F.O=C(O)C(F)(F)F.c1ccc(CN2C[C@H]3CCC[C@@]3(COCC3CCOCC3)C2)nc1 | 5.827%
10 | Cc1cnc(N2CCc3c(cnc(C)c3C(=O)O)C2)nc1.O=C(O)C(F)(F)F | -4.301%
11 | FC1(F)CCNCC12CCN(c1ncccn1)C2 (stereo not given) | -1.09%
12 | O=C(O)C(F)(F)F.c1cc(CN2CC[C@@H]3CN(c4cnccn4)C[C@@H]3C2)ccn1 | 126.3%
13 | Cc1cc(N2CCC(NC(C)Cc3ccsc3)CC2)nc(N)n1 (stereo not given) | -1.435%
14 | CN(C)C(=O)CN1CCO[C@H]2CN(c3ccccn3)C[C@H]21 | -17.61%
15 | Cc1ccccc1CNCC(O)c1ccc(OC(C)C)cc1 (stereo not given) | 14.53%
16 | Fc1ccccc1CN1C[C@@H]2OCCN(c3ncccn3)[C@@H]2C1 | 1.64%
17 | Cl.N#CC1(C(=O)NCC2CCC3(CCNCC3)O2)CC1 (stereo not given) | -12.24%
18 | O=C(O)C(F)(F)F.c1cncc(N2CCO[C@H]3CN(CC4CCOC4)C[C@H]32)c1 (stereo not given in full) | 94.42%
19 | O=C(C1CCCC1)N1C[C@@H]2CCNC[C@@H]21 | -32.69%
20 | CN1CCOC(CN(C(=O)CN2CCCC2=O)c2nccs2)C1 (stereo not given) | 101.5%
21 | Cc1nc(C)c(CC(=O)N2C[C@@H]3CC[C@H](C2)N(CC2CCC2)C3)c(=O)[nH]1 | -4.383%
22 | Cc1csc(C2(NCC(O)COC(C)C)CCCC2)n1 (stereo not given) | -1.656%
23 | Cc1ccc(C(=O)N2C[C@H]3CN(Cc4csc(C)n4)C[C@H]3C2)cn1 | 93.97%
24 | Cc1noc(C)c1C(=O)N1CCOC2(COCCN(C(C)C)C2)C1.O=C(O)C(F)(F)F (stereo not given) | 90.48%
25 | O=C(O)C(F)(F)F.O=C(O)C(F)(F)F.c1ccc(N2CC[C@@H]3CN(Cc4ccncc4)CCO[C@@H]3C2)cc1 | -7.726%

Row | Structure (SMILES) | Percent Effect
26 | COc1cc(CNCC(O)c2ccc(C)cc2)cc2c1OCCO2.Cl (stereo not given) | 4.109%
27 | Cc1cc(N2CCCN3CCC[C@H]3C2)n2nc(C)c(C)c2n1 | 20.9%
28 | Cc1nc[nH]c1CN1C[C@@H]2OCCN(c3ncccn3)[C@@H]2C1.O=C(O)C(F)(F)F | -20.21%
29 | O=S1(=O)NCC2(CCN(Cc3ccc(Cl)s3)C2)Oc2ncccc21 (stereo not given) | 120.8%
30 | CCN1CCC2(COCc3cnc(NCC4CC4)nc32)C1.O=C(O)C(F)(F)F (stereo not given) | -6.306%
31 | CN(Cc1cccnc1)[C@@H]1CN(CC2CC2)[C@@H]2CCCO[C@H]12.O=C(O)C(F)(F)F.O=C(O)C(F)(F)F.O=C(O)C(F)(F)F | -5.445%
32 | Cc1ccccc1CC(=O)N1C[C@@H](O)[C@H](N2CCN(C)CC2)C1 | 176.4%
33 | O=C(Cc1cccnc1)N1CCC2(CC1)CCN(C1CCOC1)C2.O=C(O)C(F)(F)F.O=C(O)C(F)(F)F (stereo not given) | -0.1396%
34 | c1cc(CN2CC[C@@H]3CN(c4cncnc4)C[C@@H]3C2)ccn1 | 100.2%
35 | O=C1NCC2(CCCN(Cc3cccnc3)C2)Oc2ccccc21 (stereo not given) | 95.18%
36 | Cn1ccnc1CN1CCC2(CC(=O)N(c3ccccn3)C2)C1.O=C(O)C(F)(F)F.O=C(O)C(F)(F)F (stereo not given) | -3.39%
37 | CN1CCN([C@@H]2CN(C(=O)Cc3ccsc3)[C@@H]3CCCO[C@H]23)CC1.O=C(O)C(F)(F)F.O=C(O)C(F)(F)F | -4.372%
38 | CSC1(CNC(=O)NC(C)Cc2cccc(F)c2)CCOCC1 (stereo not given) | -4.564%
39 | O=C(NC[C@]12COC[C@H]1CN(Cc1cccnc1)C2)C1CCC1.O=C(O)C(F)(F)F.O=C(O)C(F)(F)F | 96.22%
40 | O=C(O)C(F)(F)F.c1cnc(N2CCCC3(COCCN(CC4CC4)C3)C2)nc1 (stereo not given) | -4.915%
41 | CC(C)(CNc1ccc(C#N)c(C(F)(F)F)c1)C(N)=O | -0.8311%
42 | CC1=NOC2(CCN(Cc3c[nH]c4ccccc34)CC2)C1 | 112.6%
43 | Cc1ccc(N2C[C@H]3CCN(Cc4ccncc4)C[C@H]3C2)nn1.O=C(O)C(F)(F)F | 106.9%
44 | CC(=O)N1CCN(Cc2ccncc2)CC2(CC(=O)N(C)C2)C1.O=C(O)C(F)(F)F.O=C(O)C(F)(F)F (stereo not given) | 112.8%
45 | CN(Cc1cncnc1)[C@H]1CN(Cc2ccco2)[C@@H]2CCCO[C@@H]21 | -12.03%
46 | Cc1ccc(N2C[C@@H]3CCCO[C@@H]3[C@H](N3CCCC3)C2)nn1.O=C(O)C(F)(F)F.O=C(O)C(F)(F)F | -4.873%
47 | Cn1cc(N2CC[C@@H]3CN(Cc4ccncc4)C[C@H]3C2=O)cn1.O=C(O)C(F)(F)F.O=C(O)C(F)(F)F | -47.34%
48 | Cc1ccnc(NCCNC(=O)C2CC3(CCNCC3)CN2C)c1 (stereo not given) | 2.033%
49 | CCS(=O)(=O)NC[C@]12COC[C@H]1CN(Cc1ccncc1)C2.O=C(O)C(F)(F)F.O=C(O)C(F)(F)F | -4.372%
50 | Fc1cnc(N2CCO[C@H]3CN(CC4CCCCC4)C[C@H]32)nc1.O=C(O)C(F)(F)F | 110%

Row | Structure (SMILES) | Percent Effect
51 | O=C(Cc1ccncc1)N1C[C@H]2CC[C@@H]1CN(Cc1cccnc1)C2 | -14.3%
52 | c1ccc(CO[C@@H]2CN(Cc3ccoc3)[C@@H]3COC[C@@H]32)nc1 | 117.8%
53 | O=C(O)C(F)(F)F.O=C(O)C(F)(F)F.c1cnc(N2CCC3(COCCN(CC4CC4)C3)C2)nc1 (stereo not given) | -6.749%
54 | O=C(Cc1cccnc1)N1C[C@H]2CC[C@@H]1CN(Cc1ccc(F)cc1)C2 | 4.977%
55 | CC(Cn1cncn1)NCc1csc2c1CCCC2 (stereo not given) | -14.34%
56 | O=C(N1CCCC1)N1C[C@H]2CC[C@@H]1CN(Cc1ccncc1)C2 | 3.012%
57 | COc1cc(CNC(C)Cn2cccn2)cc(OC)c1 (stereo not given) | 102.9%
58 | Cl.O=C(NCC(F)(F)F)C1=NOC2(CCCNC2)C1 (stereo not given) | 8.664%
59 | CN(C)CCN1CCN(Cc2ccco2)Cc2cccnc21.O=C(O)C(F)(F)F.O=C(O)C(F)(F)F.O=C(O)C(F)(F)F | 95.25%
60 | Cc1cc(Cl)ccc1C(=O)C1CCCN(Cc2cnc(N(C)C)s2)C1 (stereo not given) | 5.845%
61 | COc1ccccc1OCC(=O)N1CCN(Cc2noc(C)n2)CC1 | 5.502%
62 | Cc1ccc(N2CC[C@@H]3CN(Cc4cccc(C)n4)C[C@@H]3C2)nn1.O=C(O)C(F)(F)F | -3.12%
63 | Cc1cc(C)c(CNc2ncnc3ccccc23)c(=O)[nH]1 | 14.2%
64 | CC[C@H]1CN2CC[C@H]1C[C@@H]2CNC(=O)Nc1cc(OC)cc(OC)c1 | -7.573%
65 | Cc1cc(CN2C[C@@H]3COC[C@]3(CNC(=O)c3ccco3)C2)no1.O=C(O)C(F)(F)F | -9.998%
66 | COc1ccc(CC(=O)N2CCN(Cc3ccco3)C[C@H]2C)cc1OC | 147.8%
67 | CCN1CCN(c2ccc(C(=O)NCCOC)cc2F)CC1 | -17.47%
68 | Fc1cccnc1O[C@@H]1CC[C@H]2[C@H]1OCCN2Cc1nccs1.O=C(O)C(F)(F)F.O=C(O)C(F)(F)F | 0.8031%
69 | O=C(NCC1CC1)[C@H]1C[C@@H]2[C@@H](C1)OCCN2Cc1cccnc1.O=C(O)C(F)(F)F.O=C(O)C(F)(F)F | 13.71%
70 | Cc1nc(CN2C[C@@H]3CN(C(=O)Cc4ccccn4)C[C@@H]3C2)cs1.O=C(O)C(F)(F)F.O=C(O)C(F)(F)F | 107.4%
71 | COc1cccc(C2=CCN(CCN3CCOC3=O)CC2)c1 | 5.556%
72 | Cc1cccc(CN2CCN3C[C@H](Oc4cncnc4)C[C@H]3C2)n1.O=C(O)C(F)(F)F.O=C(O)C(F)(F)F | 126.4%
73 | O=C(O)C(F)(F)F.O=C(O)C(F)(F)F.O=C(O)C(F)(F)F.c1cncc(CN2CCN3C[C@H](Oc4cncnc4)C[C@H]3C2)c1 | 97.08%
74 | CN1CCC(N2CCN3C(=O)NC[C@H]3C2)CC1 | -3.981%
75 | CN(C[C@H]1CN2CC[C@H]1C[C@@H]2CNC(=O)c1ccco1)c1ccccc1 | -3.253%
